# Measurements as given in PubChem BioAssay (NCATS).
# “And” between values parts separate entries of the source, which are not always exact repeats. Equal values may be shown once. Records with an inconclusive call do not appear. Entries that show only a call come without a potency. The source made the active and inactive calls. Calls come from the whole dose curve.
# What was measured:
# [1] = Cytotoxicity counterscreen for inhibitors of SARS-CoV-2 cell entry (AID 1645845); note: nearly all actives have a fitted effect of over 50% in size
# Summary of the method: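 HEK293-ACE2 cells (Expi293F stably expressing human ACE2) seeded overnight, then compound for 1 h plus 48 h at 37C. Viability as ATP content by luminescence; normalized to wells with cells and media-only wells.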
# [2] = Primary qHTS to identify inhibitors of SARS-CoV-2 cell entry (AID 1645846); conditions: activity change, negative = inhibition: at 57.1 µM (top of the series) unless noted; note: nearly all actives have a fitted effect of over 45% in size
# Summary of the method: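 HEK293-ACE2 (Expi293F, stable hACE2), 1500 cells/well, o/n 37C; cpd 23 nL pin, 1 h; MLV-PP w/ SARS-CoV-2-S (Wuhan-Hu-1, Δ19 C-term); 48 h 37C; Bright-Glo luminescence; normalized vs S-PP and bald PP.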
# Potency is the fitted concentration of half-maximal effect.
compound,measurement,setting,value
C[C@@H]1O[C@@H](OC[C@H]2O[C@@H](Oc3c(-c4ccc(O)c(O)c4)oc4cc(O)cc(O)c4c3=O)[C@H](O)[C@@H](O)[C@@H]2O)[C@H](O)[C@H](O)[C@H]1O,Potency,[1],inactive
same,Potency,[2],inactive
CCCC(=O)O[C@]1(C(=O)COC(=O)CC)CC[C@H]2[C@@H]3CCC4=CC(=O)CC[C@]4(C)[C@H]3[C@@H](O)C[C@@]21C,Potency,[1],inactive
same,"activity change, negative = inhibition",[2],-22.2% [at 27.1 µM]
COc1ccc(C(=O)c2ccccc2)c(O)c1,Potency,[1],inactive
same,Potency,[2],inactive
S=P(N1CC1)(N1CC1)N1CC1,Potency,[1],inactive
same,"activity change, negative = inhibition",[2],4.21%
CN1[C@@H]2CC(OC(=O)[C@H](CO)c3ccccc3)C[C@H]1[C@@H]1O[C@@H]12 (some centres undefined),Potency,[1],inactive
same,Potency,[2],inactive
O=C(O)CCCCCCCC(=O)O,Potency,[1],inactive
same,Potency,[2],inactive
CN1CCN(CC(=O)N2c3ccccc3C(=O)Nc3cccnc32)CC1,outcome,[1],inactive [at 5.25 µM]
same,outcome,[2],inactive [at 5.25 µM]
COc1cc(C(=O)NC2CCCNC2)cc(OC)c1OC (centres undefined),Potency,[1],inactive
same,"activity change, negative = inhibition",[2],-15.8%
CC(=O)NS(=O)(=O)c1ccc(N)cc1,Potency,[1],inactive
same,Potency,[2],inactive
CC(=O)Nc1ccc(OC(=O)c2ccccc2OC(C)=O)cc1,Potency,[1],inactive
same,"activity change, negative = inhibition",[2],-2.29%
c1ccc(-c2nc[nH]c2-c2ccccc2)cc1,Potency,[1],inactive
same,Potency,[2],inactive
Cc1ccccc1OCC(O)CO (centres undefined),Potency,[1],inactive
same,Potency,[2],inactive
CC(C)(C(=O)c1cccnc1)c1cccnc1,Potency,[1],inactive
same,Potency,[2],inactive
CCCCOC(=O)c1ccc(N)cc1,Potency,[1],inactive
same,Potency,[2],inactive
C/C=C1\[C@H]2C=C(C)C[C@]1(N)c1ccc(=O)[nH]c1C2,Potency,[1],inactive
same,Potency,[2],inactive
CC(C)(C)NC[C@H](O)COc1nsnc1N1CCOCC1,Potency,[1],inactive
same,"activity change, negative = inhibition",[2],-5.6%
CC1CC(OC(=O)c2ccccc2O)CC(C)(C)C1 (centres undefined),Potency,[1],inactive
same,Potency,[2],inactive
COC(=O)c1cc(Cl)ccc1NS(=O)(=O)C(F)(F)F,Potency,[1],inactive
same,Potency,[2],inactive
CN(C)CCOc1ccc(/C(=C(/CCCl)c2ccccc2)c2ccccc2)cc1,Potency,[1],inactive
same,Potency,[2],15.8 µM (active) and 20 µM (active)
CCS(=O)(=O)CCn1c([N+](=O)[O-])cnc1C,Potency,[1],inactive
same,Potency,[2],inactive
Oc1ccccc1,Potency,[1],inactive
same,Potency,[2],inactive
CN(C)c1ccc2nc3ccc(=[N+](C)C)cc-3sc2c1,Potency,[1],7.08 µM (active)
same,Potency,[2],8.91 µM (active) and 7.08 µM (active)
C[C@H](CS)C(=O)N1CCC[C@H]1C(=O)O,Potency,[1],inactive
same,Potency,[2],inactive
CCCCC(O)/C=C(C)/C=C/C=C/C(=O)N1CCCC1=O (centres undefined),Potency,[1],inactive
same,"activity change, negative = inhibition",[2],-3.29%
Cc1cc(NS(=O)(=O)c2ccc(N)cc2)no1,Potency,[1],inactive
same,Potency,[2],inactive
CC(=O)[C@H]1CC[C@H]2[C@@H]3C[C@H](C)C4=CC(=O)CC[C@]4(C)[C@H]3[C@@H](O)C[C@]12C,Potency,[1],inactive
same,Potency,[2],inactive
COc1ccc2c(c1)c(CC(=O)OC/C=C(\C)CC/C=C(\C)CCC=C(C)C)c(C)n2C(=O)c1ccc(Cl)cc1,Potency,[1],inactive
same,Potency,[2],inactive
CC(C(=O)O)c1cccc(Oc2ccccc2)c1 (centres undefined),Potency,[1],inactive
same,"activity change, negative = inhibition",[2],-1.5%
CC[C@H](C)[C@H](N)C(=O)O,Potency,[1],inactive
same,Potency,[2],inactive
O=C(c1ccccc1)c1ccccc1,Potency,[1],inactive
same,Potency,[2],inactive
NCCCC[C@H](N[C@@H](CCc1ccccc1)C(=O)O)C(=O)N1CCC[C@H]1C(=O)O,Potency,[1],inactive
same,"activity change, negative = inhibition",[2],-27.7%
C[C@]12C=CC(=O)C=C1[C@@H](F)C[C@@H]1[C@@H]2[C@@H](O)C[C@@]2(C)[C@H]1CC[C@]2(O)C(=O)CO,Potency,[1],inactive
same,Potency,[2],inactive
Cc1cc(NS(=O)(=O)c2ccc(N)cc2)nc(C)n1,Potency,[1],inactive
same,"activity change, negative = inhibition",[2],-52.4%
O=C(O)C[C@H](O)C[C@H](O)/C=C/c1c(C2CC2)nc2ccccc2c1-c1ccc(F)cc1,Potency,[1],inactive
same,"activity change, negative = inhibition",[2],-3.35%
CC(C(=O)O)c1ccc(C(=O)c2ccccc2)s1 (centres undefined),Potency,[1],inactive
same,Potency,[2],inactive
COc1cccc2c1C(=O)c1c(O)c3c(c(O)c1C2=O)C[C@@](O)(C(=O)CO)C[C@@H]3O[C@H]1C[C@H](N)[C@@H](O)[C@H](C)O1,Potency,[1],inactive
same,"activity change, negative = inhibition",[2],-93.2% and -92.9%
Cc1ccc(C(C)C)cc2c(C)ccc1-2,Potency,[1],inactive
same,Potency,[2],inactive
CO[C@@]1(NC(=O)Cc2cccs2)C(=O)N2C(C(=O)O)=C(COC(N)=O)CS[C@@H]21,Potency,[1],inactive
same,Potency,[2],inactive
CCOC(=O)Oc1ccc(CCNC(=O)[C@H](CCSC)NC(C)=O)cc1OC(=O)OCC,Potency,[1],inactive
same,Potency,[2],inactive
CN1CCN2c3ncccc3Cc3ccccc3C2C1 (centres undefined),Potency,[1],inactive
same,"activity change, negative = inhibition",[2],-27.6% and -19.2%
COc1ccc2cc1Oc1cc3c(cc1OC)CC[N+](C)(C)[C@H]3Cc1ccc(cc1)Oc1c(OC)c(OC)cc3c1[C@@H](C2)[N+](C)(C)CC3,Potency,[1],inactive
same,Potency,[2],inactive
CC(C(=O)O)c1ccc2c(c1)[nH]c1ccc(Cl)cc12 (centres undefined),Potency,[1],inactive
same,Potency,[2],inactive
COc1nccnc1NS(=O)(=O)c1ccc(N)cc1,Potency,[1],inactive
same,Potency,[2],inactive
CCCCCCCCCCCCCCCCCCO,Potency,[1],inactive
same,"activity change, negative = inhibition",[2],0.247%
CCCCCCCCCCCCCCCC(=O)OC(C)C,Potency,[1],inactive
same,Potency,[2],inactive
NCC[C@H](O)C(=O)N[C@@H]1C[C@H](N)[C@@H](O[C@H]2O[C@H](CN)[C@@H](O)[C@H](O)[C@@H]2O)[C@H](O)[C@@H]1O[C@H]1O[C@H](CO)[C@@H](O)[C@H](N)[C@@H]1O,outcome,[1],inactive [at 0.702 µM]
same,"activity change, negative = inhibition",[2],-28% [at 0.702 µM]
CC(=O)CC/C=C(\C)CC/C=C(\C)CC/C=C(\C)CCC=C(C)C,Potency,[1],inactive
same,"activity change, negative = inhibition",[2],-24.7%
COc1cc(C)c(/C=C/C(C)=C/C=C/C(C)=C/C(=O)O)c(C)c1C,Potency,[1],inactive
same,"activity change, negative = inhibition",[2],-1.85%
COc1c2occc2cc2ccc(=O)oc12,Potency,[1],inactive
same,Potency,[2],inactive
CCCC(O)C(CC)CO (centres undefined),Potency,[1],inactive
same,Potency,[2],inactive
CC(C)COC(=O)c1ccc(N)cc1,Potency,[1],inactive
same,Potency,[2],inactive
OCCc1ccccc1,Potency,[1],inactive
same,Potency,[2],inactive
O=C(O)COc1nn(Cc2ccccc2)c2ccccc12,Potency,[1],inactive
same,Potency,[2],inactive
CCOC(=O)c1ccc(N)cc1,Potency,[1],inactive
same,Potency,[2],inactive
CCN1CCN(C(=O)N[C@@H](C(=O)N[C@@H]2C(=O)N3[C@@H]2SC(C)(C)[C@H]3C(=O)O)c2ccccc2)C(=O)C1=O,Potency,[1],inactive
same,Potency,[2],inactive
COc1ccc(C(=O)c2ccccc2O)c(O)c1,Potency,[1],inactive
same,Potency,[2],inactive
CCOC(=O)[C@H](CCc1ccccc1)N[C@H]1CCCN2CCC[C@@H](C(=O)O)N2C1=O,Potency,[1],inactive
same,"activity change, negative = inhibition",[2],-27.1%
O=C(O)[C@@H](O)[C@H](O)[C@H](O)[C@@H](O)C(=O)O,Potency,[1],inactive
same,"activity change, negative = inhibition",[2],-0.518%
CC(=O)Nc1ccc(CC(=O)O)cc1,Potency,[1],inactive
same,Potency,[2],inactive
CN1C(CSCC(F)(F)F)Nc2cc(Cl)c(S(N)(=O)=O)cc2S1(=O)=O (centres undefined),Potency,[1],inactive
same,"activity change, negative = inhibition",[2],-21.3%
CC(=O)O[C@@H]1C(=O)O[C@@H]2[C@H]1OC(=O)[C@@H]2OC(C)=O,Potency,[1],inactive
same,"activity change, negative = inhibition",[2],-38.2%
CCCNC(C)C(=O)Nc1ccccc1C (centres undefined),Potency,[1],inactive
same,Potency,[2],inactive
